# Experimental data: article PMC5540273 (PLoS ONE, 2017)
# What was measured:
# Details in all cases: concentration: 1 μM, replicates: in singlicate; n = 1
# [1] = test system: SGK3
# [2] = test system: SGK
# [3] = test system: SIK2
# [4] = test system: SIK
# [5] = test system: SLK
# [6] = test system: T1, SNARK
# T1 construct: gene NUAK2
# [7] = test system: SNRK
# [8] = test system: SRC
# [9] = test system: SRMS
# [10] = test system: SRPK1
# 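Further: KINOMEscan kinase panel screen.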
structure (smiles),measurement,setting,value
COc1ccc(CSc2nnc(-c3ccc4c(c3)CCO4)o2)cc1,%Inh,[1],0%
same,%Inh,[2],0%
same,%Inh,[3],0%
same,%Inh,[4],0%
same,%Inh,[5],0%
same,%Inh,[6],0%
same,%Inh,[7],0%
same,%Inh,[8],0%
same,%Inh,[9],0%
same,%Inh,[10],0%
COc1ccc(CSc2nnc(-c3ccc4nccn4c3)o2)cc1C(F)(F)F,%Inh,[1],61%
same,%Inh,[2],8%
same,%Inh,[3],29%
same,%Inh,[4],13%
same,%Inh,[5],14%
same,%Inh,[6],77%
same,%Inh,[7],5%
same,%Inh,[8],7%
same,%Inh,[9],3%
same,%Inh,[10],20%
CS(=O)(=O)CCNCc1nc(-c2ccc3ncnc(Nc4ccc5c(cnn5Cc5ccccc5)c4)c3c2)cs1.Cl.Cl [GW569716],%Inh,[1],0%
same,%Inh,[2],3%
same,%Inh,[3],0%
same,%Inh,[4],0%
same,%Inh,[5],0%
same,%Inh,[6],0%
same,%Inh,[7],0%
same,%Inh,[8],0%
same,%Inh,[9],0%
same,%Inh,[10],14%
Cn1cncc1C(=O)NC1CCN(c2ccnc(Nc3ccc(F)cc3)n2)C1 (stereo not shown) [GSK1379717],%Inh,[1],0%
same,%Inh,[2],14%
same,%Inh,[3],0%
same,%Inh,[4],0%
same,%Inh,[5],0%
same,%Inh,[6],0%
same,%Inh,[7],0%
same,%Inh,[8],0%
same,%Inh,[9],0%
same,%Inh,[10],100%
O=C1NC(=O)C(c2ccc(Cl)cc2)=C1Nc1ccc(O)cc1 [SB-340867],%Inh,[1],6%
same,%Inh,[2],0%
same,%Inh,[3],0%
same,%Inh,[4],0%
same,%Inh,[5],9%
same,%Inh,[6],0%
same,%Inh,[7],0%
same,%Inh,[8],0%
same,%Inh,[9],0%
same,%Inh,[10],18%
Fc1ccc(-c2nc[nH]c2-c2ccncc2)cc1 [SB-217360],%Inh,[1],7%
same,%Inh,[2],0%
same,%Inh,[3],0%
same,%Inh,[4],0%
same,%Inh,[5],32%
same,%Inh,[6],0%
same,%Inh,[7],0%
same,%Inh,[8],0%
same,%Inh,[9],34%
same,%Inh,[10],0%
CS(=O)(=O)Cc1ccc(Nc2nccc(-c3c(-c4cccc(NC(=O)C5CCCCC5)c4)nn4ncccc34)n2)cc1 [GSK350559],%Inh,[1],0%
same,%Inh,[2],46%
same,%Inh,[3],0%
same,%Inh,[4],0%
same,%Inh,[5],53%
same,%Inh,[6],7%
same,%Inh,[7],16%
same,%Inh,[8],30%
same,%Inh,[9],3%
same,%Inh,[10],29%
COc1ccc(-c2coc3ccc(-c4nnc(C)o4)cc23)cc1,%Inh,[1],0%
same,%Inh,[2],0%
same,%Inh,[3],3%
same,%Inh,[4],0%
same,%Inh,[5],5%
same,%Inh,[6],0%
same,%Inh,[7],0%
same,%Inh,[8],20%
same,%Inh,[9],0%
same,%Inh,[10],9%
CN1c2ccc(-c3ccc(C(N)=O)cc3)cc2-c2[nH]ncc2S1(=O)=O,%Inh,[1],0%
same,%Inh,[2],0%
same,%Inh,[3],10%
same,%Inh,[4],8%
same,%Inh,[5],2%
same,%Inh,[6],0%
same,%Inh,[7],0%
same,%Inh,[8],7%
same,%Inh,[9],4%
same,%Inh,[10],0%
CCc1ccc(-c2ccc3c(c2)-c2n[nH]cc2S(=O)(=O)N3C)cc1,%Inh,[1],0%
same,%Inh,[2],0%
same,%Inh,[3],13%
same,%Inh,[4],29%
same,%Inh,[5],0%
same,%Inh,[6],0%
same,%Inh,[7],1%
same,%Inh,[8],0%
same,%Inh,[9],1%
same,%Inh,[10],0%
Cc1ccc(-c2nc(Nc3ccncc3)c3ccccc3n2)s1 [GSK189015],%Inh,[1],47%
same,%Inh,[2],5%
same,%Inh,[3],16%
same,%Inh,[4],0%
same,%Inh,[5],9%
same,%Inh,[6],74%
same,%Inh,[7],3%
same,%Inh,[8],13%
same,%Inh,[9],3%
same,%Inh,[10],38%
CC[C@@H]1CO[C@H](C(=O)Nc2ccccc2)CN1c1cc(-c2ccc3c(N)n[nH]c3c2)nc(NC)n1 [GSK2376236],%Inh,[1],9%
same,%Inh,[2],19%
same,%Inh,[3],0%
same,%Inh,[4],0%
same,%Inh,[5],16%
same,%Inh,[6],26%
same,%Inh,[7],5%
same,%Inh,[8],0%
same,%Inh,[9],0%
same,%Inh,[10],32%
COc1ccc2cc(-c3nc(-c4ccccc4C(C)C)[nH]c3-c3ccncc3)ccc2c1 [SB-660566],%Inh,[1],0%
same,%Inh,[2],0%
same,%Inh,[3],0%
same,%Inh,[4],0%
same,%Inh,[5],78%
same,%Inh,[6],0%
same,%Inh,[7],0%
same,%Inh,[8],0%
same,%Inh,[9],0%
same,%Inh,[10],7%
Cn1cncc1-c1cc2c(Nc3ccc(OCc4ccccc4)cc3)ncnc2cn1 [GW281179],%Inh,[1],0%
same,%Inh,[2],4%
same,%Inh,[3],0%
same,%Inh,[4],0%
same,%Inh,[5],19%
same,%Inh,[6],0%
same,%Inh,[7],0%
same,%Inh,[8],0%
same,%Inh,[9],0%
same,%Inh,[10],18%
Nc1cccc(-c2ccc3c(N)n[nH]c3c2)n1 [GSK2192730],%Inh,[1],34%
same,%Inh,[2],2%
same,%Inh,[3],0%
same,%Inh,[4],0%
same,%Inh,[5],0%
same,%Inh,[6],19%
same,%Inh,[7],0%
same,%Inh,[8],0%
same,%Inh,[9],0%
same,%Inh,[10],33%
Cn1cnc2c(N)ncnc21 [SKF-97623],%Inh,[1],0%
same,%Inh,[2],0%
same,%Inh,[3],27%
same,%Inh,[4],0%
same,%Inh,[5],0%
same,%Inh,[6],0%
same,%Inh,[7],0%
same,%Inh,[8],0%
same,%Inh,[9],0%
same,%Inh,[10],0%
COc1cccc(C2=C(Nc3cc(Cl)c(O)c(Cl)c3)C(=O)NC2=O)c1 [SB-390767],%Inh,[1],0%
same,%Inh,[2],0%
same,%Inh,[3],0%
same,%Inh,[4],0%
same,%Inh,[5],13%
same,%Inh,[6],0%
same,%Inh,[7],0%
same,%Inh,[8],0%
same,%Inh,[9],0%
same,%Inh,[10],11%
Cc1c(Cn2c3ccccc3n3c(=O)cc(N4CCOCC4)nc23)cccc1C(F)(F)F [GSK2306394],%Inh,[1],0%
same,%Inh,[2],15%
same,%Inh,[3],0%
same,%Inh,[4],0%
same,%Inh,[5],5%
same,%Inh,[6],0%
same,%Inh,[7],0%
same,%Inh,[8],1%
same,%Inh,[9],0%
same,%Inh,[10],41%
CCn1c(-c2ccccc2)nc2cnccc21 [SB-733416],%Inh,[1],0%
same,%Inh,[2],9%
same,%Inh,[3],5%
same,%Inh,[4],3%
same,%Inh,[5],28%
same,%Inh,[6],0%
same,%Inh,[7],0%
same,%Inh,[8],0%
same,%Inh,[9],0%
same,%Inh,[10],11%
O=c1cc(N2CCOCC2)nc2n(Cc3cccc(Cl)c3Cl)c3ccccc3n12 [GSK2299009],%Inh,[1],4%
same,%Inh,[2],31%
same,%Inh,[3],18%
same,%Inh,[4],16%
same,%Inh,[5],39%
same,%Inh,[6],16%
same,%Inh,[7],0%
same,%Inh,[8],0%
same,%Inh,[9],0%
same,%Inh,[10],19%
CNc1cc(-c2ccc3c(N)n[nH]c3c2)nc(N)n1 [GSK2224810],%Inh,[1],7%
same,%Inh,[2],0%
same,%Inh,[3],13%
same,%Inh,[4],0%
same,%Inh,[5],0%
same,%Inh,[6],2%
same,%Inh,[7],0%
same,%Inh,[8],0%
same,%Inh,[9],0%
same,%Inh,[10],46%
NS(=O)(=O)c1cccc(N/C=C2\C(=O)Nc3ccc(S(=O)(=O)Cc4c(Cl)cccc4Cl)cc32)c1 [GSK398099],%Inh,[1],5%
same,%Inh,[2],0%
same,%Inh,[3],0%
same,%Inh,[4],0%
same,%Inh,[5],15%
same,%Inh,[6],0%
same,%Inh,[7],0%
same,%Inh,[8],0%
same,%Inh,[9],0%
same,%Inh,[10],19%
O=c1cc(N2CCOCC2)nc2n(Cc3ccccc3F)ccn12 [GSK2297428],%Inh,[1],4%
same,%Inh,[2],0%
same,%Inh,[3],0%
same,%Inh,[4],0%
same,%Inh,[5],28%
same,%Inh,[6],0%
same,%Inh,[7],0%
same,%Inh,[8],0%
same,%Inh,[9],0%
same,%Inh,[10],0%
Cc1cccc2c(-c3ccncn3)c(-c3ccc(F)cc3)nn12 [GW515532],%Inh,[1],2%
same,%Inh,[2],12%
same,%Inh,[3],39%
same,%Inh,[4],0%
same,%Inh,[5],13%
same,%Inh,[6],0%
same,%Inh,[7],0%
same,%Inh,[8],0%
same,%Inh,[9],0%
same,%Inh,[10],33%
Cc1ccc(NC(=O)Nc2ccc(Cl)c(C(F)(F)F)c2)cc1-c1ccc(C(=O)Nc2ccncc2)cc1 [GSK1398470],%Inh,[1],4%
same,%Inh,[2],0%
same,%Inh,[3],26%
same,%Inh,[4],41%
same,%Inh,[5],21%
same,%Inh,[6],4%
same,%Inh,[7],56%
same,%Inh,[8],21%
same,%Inh,[9],0%
same,%Inh,[10],30%
CNc1nc(-c2ccc3c(N)n[nH]c3c2)cc(N2C[C@@H](C(=O)NC3CCCCC3)OC[C@H]2C)n1 [GSK2375584],%Inh,[1],20%
same,%Inh,[2],0%
same,%Inh,[3],0%
same,%Inh,[4],0%
same,%Inh,[5],24%
same,%Inh,[6],30%
same,%Inh,[7],2%
same,%Inh,[8],0%
same,%Inh,[9],0%
same,%Inh,[10],4%
Cc1cnc(N)c(/C=C/c2cncc(C(=O)NCCc3ccc(Cl)cc3Cl)c2)c1.Cl [GSK190937],%Inh,[1],0%
same,%Inh,[2],0%
same,%Inh,[3],0%
same,%Inh,[4],0%
same,%Inh,[5],0%
same,%Inh,[6],0%
same,%Inh,[7],0%
same,%Inh,[8],0%
same,%Inh,[9],24%
same,%Inh,[10],24%
CNc1nc(-c2ccc3c(N)n[nH]c3c2)cc(N2C[C@@H](C(=O)Nc3ccccc3)CC[C@H]2C)n1 [GSK2298859],%Inh,[1],1%
same,%Inh,[2],0%
same,%Inh,[3],0%
same,%Inh,[4],4%
same,%Inh,[5],19%
same,%Inh,[6],8%
same,%Inh,[7],0%
same,%Inh,[8],2%
same,%Inh,[9],0%
same,%Inh,[10],33%
CCCCc1nn2ncccc2c1-c1ccnc(NC2CC2)n1 [GW684374],%Inh,[1],2%
same,%Inh,[2],0%
same,%Inh,[3],0%
same,%Inh,[4],0%
same,%Inh,[5],0%
same,%Inh,[6],9%
same,%Inh,[7],0%
same,%Inh,[8],0%
same,%Inh,[9],0%
same,%Inh,[10],12%
CC(=O)c1cccc(NC(=O)NC2CCN(c3ccnc(Nc4ccc(F)cc4)n3)C2)c1 (stereo not shown) [GSK1379710],%Inh,[1],5%
same,%Inh,[2],18%
same,%Inh,[3],9%
same,%Inh,[4],0%
same,%Inh,[5],2%
same,%Inh,[6],19%
same,%Inh,[7],7%
same,%Inh,[8],0%
same,%Inh,[9],8%
same,%Inh,[10],21%
Cc1ccc(NC(=O)Nc2ccccc2F)cc1-c1ccc(C(=O)Nc2ccncc2)cc1 [GSK1398477],%Inh,[1],0%
same,%Inh,[2],0%
same,%Inh,[3],22%
same,%Inh,[4],15%
same,%Inh,[5],34%
same,%Inh,[6],0%
same,%Inh,[7],0%
same,%Inh,[8],27%
same,%Inh,[9],0%
same,%Inh,[10],52%
COc1ccc(Nc2nccc(-c3ccc(NC(=O)c4cc5cc(F)ccc5[nH]4)cc3)n2)cc1 [GSK1229496],%Inh,[1],1%
same,%Inh,[2],0%
same,%Inh,[3],0%
same,%Inh,[4],0%
same,%Inh,[5],0%
same,%Inh,[6],0%
same,%Inh,[7],0%
same,%Inh,[8],0%
same,%Inh,[9],7%
same,%Inh,[10],10%
COc1ccc(Nc2nccc(N3CCC(NC(=O)c4cc5ccccc5s4)C3)n2)cc1 (stereo not shown) [GSK1379738],%Inh,[1],7%
same,%Inh,[2],0%
same,%Inh,[3],0%
same,%Inh,[4],0%
same,%Inh,[5],4%
same,%Inh,[6],6%
same,%Inh,[7],0%
same,%Inh,[8],0%
same,%Inh,[9],0%
same,%Inh,[10],17%
CC(C)c1cc(-c2ccc3c(N)n[nH]c3c2)nc(N)n1 [GSK2250882],%Inh,[1],4%
same,%Inh,[2],0%
same,%Inh,[3],0%
same,%Inh,[4],0%
same,%Inh,[5],14%
same,%Inh,[6],0%
same,%Inh,[7],0%
same,%Inh,[8],0%
same,%Inh,[9],8%
same,%Inh,[10],60%
